# Laboratory results published in PMC5540273 (PLoS ONE, 2017).
# How the values were obtained:
# Details in all cases: concentration: 1 μM, replicates: in singlicate; n = 1
# PIP5K1A = system: PIP5K1A
# PIP5K1C = system: PIP5K1C
# PIP5K2B = system: PIP5K2B
# PIP5K2C = system: T1, PIP5K2C
# T1 construct: gene PIP4K2C
# PKAC-alpha = system: T2, PKAC-alpha
# T2 construct: gene PRKACA
# PKAC-beta = system: T3, PKAC-beta
# T3 construct: gene PRKACB
# PKMYT1 = system: PKMYT1
# PKN1 = system: PKN1
# PKN2 = system: PKN2
# PLK1 = system: PLK1
# 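Also: KINOMEscan kinase panel screen.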
Structure (SMILES),%Inh (PIP5K1A),%Inh (PIP5K1C),%Inh (PIP5K2B),%Inh (PIP5K2C),%Inh (PKAC-alpha),%Inh (PKAC-beta),%Inh (PKMYT1),%Inh (PKN1),%Inh (PKN2),%Inh (PLK1)
Cl.Cl.NCC(C(=O)Nc1cc(Br)c(-c2ccnc3[nH]ccc23)s1)c1ccccc1 (stereo not shown) [GSK1269851],55%,38%,74%,1%,97.2%,93.6%,0%,100%,15%,0%
Clc1ccc(-c2nn3ncccc3c2-c2ccnc(Nc3ccc4c(c3)OCCO4)n2)cc1 [GW829116],17%,0%,0%,43%,24%,0%,2%,0%,0%,0%
COc1cc(Nc2nccc(-c3c(-c4cccc(NC(=O)c5c(F)cccc5F)c4)nn4ccccc34)n2)cc(OC)c1OC [GSK323521],0%,45%,23%,27%,0%,6%,4%,12%,6%,2%
c1ccc(-c2n[nH]cc2Nc2ccnc3ccccc23)nc1 [GW694077],10%,73%,54%,72%,0%,0%,0%,7%,0%,0%
NCCCC(NC(=O)c1cc(Br)c(-c2ccnc3[nH]ccc23)s1)c1ccccc1.O=C(O)C(F)(F)F.O=C(O)C(F)(F)F (stereo not shown) [GSK1287544],72%,42%,60%,28%,99.4%,99.2%,0%,18%,58%,0%
c1ccc(-c2cnc3nccnn23)cc1 [AH20685],0%,24%,13%,0%,0%,0%,0%,7%,0%,0%
CN(C)S(=O)(=O)c1cc(-c2ccc3nccc(-c4cccc(S(N)(=O)=O)c4)c3c2)cnc1N [GSK1669921],0%,36%,21%,85%,3%,10%,0%,57%,0%,33%
Cc1cccc(NC(=O)Nc2ccc(Oc3ncnc4ccn(C)c34)cc2)c1,0%,49%,2%,32%,0%,0%,0%,0%,0%,0%
CC(C)c1nc(-c2cccc(NS(=O)(=O)c3c(F)cccc3F)c2F)c(-c2ccnc(Nc3ccc(N4CCOCC4)nc3)n2)s1 [GSK2008607],0%,45%,0%,87%,0%,0%,24%,6%,0%,0%
COc1cc(Nc2ncc3c(C)nc(-c4cc5ccccc5[nH]4)n3n2)cc(OC)c1OC [GW869516],0%,89%,29%,90.3%,0%,51%,25%,0%,0%,19%
C[C@@H](Oc1cc(-n2cnc3cc(-c4ccnc(NCCS(C)(=O)=O)c4)ccc32)sc1C(N)=O)c1ccccc1Cl [GSK907232],5%,14%,47%,30%,0%,0%,5%,35%,0%,100%
CN(C)Cc1ccc(-c2ccc3c(Nc4ccc(Oc5ccccn5)cc4)ccnc3c2)o1 [GW567148],33%,18%,0%,49%,0%,0%,0%,0%,0%,0%
Nc1ncnc2c1nc(-c1ccccc1)n2-c1ccccc1 [SKF-97293],13%,0%,19%,0%,7%,17%,18%,20%,4%,68%
COc1cccc(NC(=O)NC2CCN(c3ccnc(Nc4cc(OC)c(OC)c(OC)c4)n3)C2)c1 (stereo not shown) [GSK1379763],0%,57%,0%,91.1%,0%,0%,64%,0%,0%,15%
COc1cccc(-c2ccc3c(NC(=O)C4CC4)n[nH]c3n2)c1 [SB-710903],58%,65%,20%,64%,0%,0%,8%,0%,0%,0%
COc1ccc(Nc2nccc(NCCNC(=O)c3cc4ccccc4s3)n2)cc1 [GSK1379896],0%,48%,22%,24%,0%,0%,0%,0%,0%,7%
